Source: PubChem (National Center for Advancing Translational Sciences (NCATS))
Rows were chosen to be rich in hits. Some 10% of all compounds tested hit in one or more screens of this group.
Mm-Cpn inhibitor: blocks the Methanococcus maripaludis chaperonin Mm-Cpn; Potency, µM (doses to about 76.9 µM), most hits filed as inhibitors; 0.031% of 330,000 active; purified Mm-Cpn ATPase, ADP Transcreener TR-FRET; further: nearly all actives have a fitted effect of over 80% in size
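Purified archaeal chaperonin (25 nM final) was preincubated with compound for 10 min at 37°C, then ATP (10 uM final) was added for 30 min at 37°C in Tris pH 7.4/KCl/MgCl2/DTT buffer. ADP was quantified by HTRF Transcreener TR-FRET.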
PLK1 PBD block: blocks phosphopeptide binding to human PLK1 polo-box domain | P53350 | 2.8% of 360,000 active | Potency, µM, most hits filed as inhibitors | Plk1 PBD binding of FITC phosphopeptide, fluorescence polarization; further: series mostly up to about 57 µM; nearly all actives have a fitted effect of over 65% in size
CCT modulator: modulators of cytosolic chaperonin (CCT/TRiC) activity; 0.3% of 360,000 active; purified chaperonin ATPase assay, HTRF ADP detection, 30 min; activity change, % (test concentration not listed), hits read low; in the data active means activity change below about -30%
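ATPase activity: ADP formed was measured by HTRF Transcreener (665/615 nm ratio) after 30 min at 37 deg C with 10 uM ATP. Compounds screened at one 76 uM concentration against 40 or 20 nM TRiC in Tris pH 7.4/KCl/MgCl2/DTT buffer.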
G9a inh: blocks human histone lysine methyltransferase G9a; Q96KQ7; G9a H3K9 monomethylation, AlphaScreen, 2 h; Potency, µM (top dose mostly 102 µM), most hits filed as inhibitors; 8.8% of 350,000 active; AID 504332; further: nearly all actives have a fitted effect of over 75% in size
Target sequence (Q96KQ7 913-1193 limits assumed): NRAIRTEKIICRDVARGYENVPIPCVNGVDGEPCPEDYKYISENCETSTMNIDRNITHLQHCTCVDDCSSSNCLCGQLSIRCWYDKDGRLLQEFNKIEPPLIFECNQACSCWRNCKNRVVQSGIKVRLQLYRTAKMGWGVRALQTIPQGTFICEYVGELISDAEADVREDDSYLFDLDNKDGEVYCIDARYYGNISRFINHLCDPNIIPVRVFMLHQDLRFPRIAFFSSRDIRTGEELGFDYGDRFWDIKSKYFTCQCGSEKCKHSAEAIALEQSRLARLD
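Step 1: enzyme (final 20 nM) with compound, 15 min RT. Step 2: substrate peptide 500 nM and SAM 20 uM, 2 h RT. Step 3: anti-H3K9me1 antibody and AlphaScreen beads, 10 min, then plate read.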
Sfp PPTase inh: inhibitors of Bacillus subtilis Sfp phosphopantetheinyl transferase. Q9F4F7. Biochemical Sfp PPTase activity, qHTS. Potency, µM, usual class: inhibitors. 3.5% of 310,000 active;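 further: the enzyme is Sfp with the accession as filed and its product quenches rhodamine fluorescence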
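With Hepes-Na pH 7.6 buffer containing 10 mM MgCl2, Sfp (15 nM) modified BHQ-2-YbbR (12.5 uM) using rhodamine-CoA (5 uM). Two reads 30 minutes apart at 525/598 nm yielded each well's rate.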
VDR inh: inhibitors of human vitamin D receptor; AID 504847; 0.93% of 400,000 active; P11473; Potency, µM, usual class: inhibitors; VDR-SRC2-3 peptide fluorescence polarization, 2 h
Target sequence (P11473 whole entry, looked up): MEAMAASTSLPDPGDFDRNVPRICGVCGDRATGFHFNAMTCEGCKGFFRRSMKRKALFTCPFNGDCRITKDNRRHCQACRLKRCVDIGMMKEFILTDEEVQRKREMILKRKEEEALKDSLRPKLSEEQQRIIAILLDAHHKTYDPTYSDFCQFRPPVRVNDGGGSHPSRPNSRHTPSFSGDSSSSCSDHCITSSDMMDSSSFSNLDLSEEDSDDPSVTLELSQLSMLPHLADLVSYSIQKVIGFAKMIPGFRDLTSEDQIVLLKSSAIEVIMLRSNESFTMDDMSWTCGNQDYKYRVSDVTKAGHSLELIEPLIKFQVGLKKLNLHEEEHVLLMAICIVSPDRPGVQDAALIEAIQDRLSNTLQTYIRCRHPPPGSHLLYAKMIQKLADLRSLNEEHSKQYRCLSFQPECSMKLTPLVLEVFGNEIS
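Measured by FP: displacement of SRC2-3 coactivator peptide from VDR by library compounds, following a two-hour ambient incubation.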
A number is an active result; . = inactive; ? = inconclusive; / = not tested or not shown; ! = not active in a repeat; [ ] = dose if it differs, or a comment. Unless noted, the call rests on the fitted dose curve; in most records, active means well fitted curve in the direction sought with a large enough effect; inconclusive means small, poorly fitted or top-dose-only effect, or another doubt; inactive means no such curve, though single readings can be large; an effect the other way counts as inactive or inconclusive.

SMILES | Mm-Cpn inhibitor | PLK1 PBD block | CCT modulator | G9a inh | Sfp PPTase inh | VDR inh
O=C(NCCCl)C1Cc2c(ccc3ccccc23)O1 (stereo unspecified) | . | . | . | 40µM | . | .
O=C(O)CC(C(=O)O)N1C(=O)/C(=C/c2ccc(-c3nc4ccccc4s3)o2)SC1=S (stereo unspecified) | . | . | . | 5µM | 8.9µM | 50µM
CCc1nn(CC(=O)NCc2ccco2)c(=O)c2cc3c(OC)cccc3n12 | / | / | / | . | / | .
Cc1ccc(C)c(C(=O)COC(=O)Cn2c(C)csc2=O)c1 | . | . | . | 79µM | . | .
Cc1cccc(NC(=O)C(=O)NCC(c2cccnc2)N2CCN(Cc3ccccc3)CC2)c1 (stereo unspecified) | / | / | / | . | / | .
C=CCOc1ccc(/C=C2\SC(=S)N(NS(=O)(=O)c3ccccc3)C2=O)cc1 | . | 21µM | . | .[2.33 µM] | . | ?
O=C(/C=C/Sc1ccccc1)c1ccccc1 | .[15.4 µM] | 13.4µM | . | . | . | .
O=C(c1ccccc1)c1c[nH]c(C(=O)NNc2ccccc2)c1 | . | ? | . | 10µM | . | .
CCOc1ccc(CNC(=O)c2ccc3nc(C(C)C)oc3c2)cc1 | / | / | / | . | / | .
COCCCNC(=O)C1CCN(C(=O)c2cnn(-c3ccccc3)c2-n2cccc2)CC1 | / | / | / | . | / | .
Cc1cc(C)c(NC(=O)CCN2CCCCC2)c(C)c1 | / | / | / | . | / | .
O=C(Cn1nc(N2CCN(c3ccccc3)CC2)ccc1=O)NCc1ccccc1F | / | / | / | . | / | .
CCOc1ccc(NC(=O)Cn2nc3c(cc2=O)CC(C)CC3)cc1 (stereo unspecified) | / | / | / | . | / | .
c1ccc(-c2cc3n(c2)CCc2ccccc2-3)cc1 | . | . | . | 3.2µM | . | .
COc1cccc(OCC(O)CN2CCN(C)CC2)c1 (stereo unspecified) | . | . | . | 25µM | ? | .
Cc1cc(C)cc(-n2c(SCC(N)=O)nc3c(oc4ccccc43)c2=O)c1 | / | / | / | . | / | .
COc1ccccc1NCc1nnc2n1CCCCC2 | / | / | / | . | / | .
COc1ccc(NC(=O)c2cc(C)n(Cc3cccs3)c2C)cc1 | . | . | . | / | . | .
CCC1(c2ccccc2)NC(=O)N(CC(=O)Nc2ccccc2N2CCCC2)C1=O (stereo unspecified) | . | . | . | 39.8µM | / | .
Cc1ccc(SC2=C(Sc3ccc(C)cc3)C(=O)c3ccccc3C2=O)cc1 | ? | 1.7µM | . | 2.8µM | 7.1µM | ?
CCc1nn(CC(=O)NCCCN2CCc3ccccc3C2)c(=O)c2cc3sccc3n12 | . | . | . | 45µM | ? | .
Cc1cccn2c(=O)c3cc(C#N)c(=NC(=O)c4cccs4)n(CC(C)C)c3nc12 | . | . | . | . | . | .
O=C(NNS(=O)(=O)c1ccc(C(F)(F)F)cc1)c1cnn(-c2ccccc2)c1C(F)(F)F | . | . | . | ? | . | .
COc1ccccc1/C=C/C(=O)N1CCN(S(=O)(=O)c2cccs2)CC1 | . | . | . | / | / | .
Cc1ccccc1CNC(=O)COc1ccccc1 | . | . | . | / | . | .
SMILES | Mm-Cpn inhibitor | PLK1 PBD block | CCT modulator | G9a inh | Sfp PPTase inh | VDR inh
COC(=O)N/N=C/c1c(C)nn(-c2cccc(Cl)c2)c1Cl | . | . | . | ? | . | .
CC(C)CC(C(=O)NCC1CCN(Cc2ccc(F)cc2)CC1)N1Cc2ccccc2C1=O (stereo unspecified) | / | / | / | . | / | .
CC(C)(C)c1cc[n+](-c2[nH]c(=O)sc2/C=N/NC([S-])=Nc2ccccc2)cc1 | . | ? | . | 14µM | 35µM | ?
CC1(C)CC(=O)C2=C(C1)NC(Nc1nc3ccccc3o1)=NC2c1cccnc1 (stereo unspecified) | / | / | / | / | / | .
COC(=O)CC(=O)CSc1nc2cc(C(=O)NCC(C)C)ccc2c(=O)n1CCc1ccccc1 | / | / | / | . | / | .
COc1ccc(CCNc2nc(-c3ccncc3)cs2)cc1OC | . | ? | . | / | ? | .
COC(=O)c1c(NC(=O)CCCC(=O)O)sc(C)c1C | . | . | . | . | . | .
CC(NC(=O)/C(C#N)=C/c1ccc(OCC(=O)O)cc1)c1ccccc1 (stereo unspecified) | . | . | . | / | ? | .
CCNc1ccc(Br)cc(C(=O)/C=C/c2ccccc2Cl)c1=O | / | ? | . | / | / | 28µM
O=C(Nc1ccc2oc(-c3cccnc3)nc2c1)c1ccc(-c2ccccc2OC(F)(F)F)o1 | / | / | / | . | / | .
COc1ccc2c3c(cccc13)N(C)N=C2C | . | 21.2µM | . | ? | . | .
O=c1c2ccccc2sn1-c1cc(S(=O)(=O)N2CCOCC2)ccc1N1CCOCC1 | . | 0.84µM | . | / | 0.71µM | 18µM!
Cc1ccc(Cn2c(=O)c3ccccc3n3c(-c4ccccc4)nnc23)cc1 | / | / | / | . | / | .
Cn1c(-c2ccccc2)cnc1NCc1ccccc1 | . | . | . | .[0.501 µM] | . | .
CN(C)CCCSc1ccccc1NC(=O)/C=C\c1ccccc1 | / | / | / | / | . | .
CCOc1ccc(N2CC(C(=O)NCCN3C(=O)S/C(=C/c4cccnc4)C3=O)CC2=O)cc1 (stereo unspecified) | . | . | . | 14.1µM | / | .
Oc1ccc(N2CCN(C(c3ccccn3)c3nnnn3C3CCCC3)CC2)cc1 (stereo unspecified) | . | . | . | 1.78µM | 17.8µM | .
O=C(CCN1CCC2CCC(C2)C1)c1ccccc1 (stereo unspecified) | / | 13.4µM | . | / | / | 70.8µM
Cc1ccc(/C=N\NC(=O)c2cncc(Br)c2)o1 | . | . | . | 50µM | . | .
O=C(Cn1ncc2ccsc2c1=O)N1CCN(c2ccccc2F)CC1 | / | / | / | . | / | .
O=C(Cc1ncc(C(F)(F)F)cc1Cl)NCc1cccnc1 | . | . | . | . | . | .
Cc1ccc(/C=N/NC(=O)c2cc(-c3ccncc3)nc3ccccc23)o1 | . | . | . | 45µM | . | .
NNC(=O)CN1C(c2ccccc2Br)=Nc2ccc(Br)cc2C1c1ccccc1 (stereo unspecified) | . | . | . | . | . | 70.8µM
CCOC(=O)c1cc(C)n(-c2ccccc2)c1C | . | . | . | . | . | .
O=C(NCCO)C(=O)NCC(c1ccc2c(c1)OCO2)N1CCOCC1 (stereo unspecified) | / | / | / | . | / | .
SMILES | Mm-Cpn inhibitor | PLK1 PBD block | CCT modulator | G9a inh | Sfp PPTase inh | VDR inh
CC(C)(CN1CCOCC1)NS(=O)(=O)c1ccccc1 | . | . | . | / | . | .
COc1ccc(O)c(CN2CCN(C/C=C/c3ccccc3)CC2)c1 | . | . | . | ? | . | .
COc1cccc(NC(=O)c2ccc(-c3ccc([N+](=O)[O-])cc3)o2)c1 | ? | . | . | ? | 20µM | .
CCOC(=O)c1c(NC(=O)c2cc(OC)c(OC)c(OC)c2)sc2c1CCCC2 | / | / | / | . | / | .
CN(C)S(=O)(=O)c1cccc(C(=O)N(Cc2ccc(F)cc2)Cc2ccco2)c1 | . | . | . | .[2.33 µM] | . | .
Cn1cccc1Cc1nnc(SCC(=O)NCc2ccc(F)cc2)n1-c1ccc(F)cc1 | . | . | . | 50.1µM | . | .
